Measurements taken from PubChem BioAssay.
Active and inactive are the calls of the source. Unless noted, no rule for the calls is given here.

Key:
[1] = compounds binding Alexa647 anti-His antibody – biochemical, small-molecule microarray, 635 nm fluorescence, artefact control for SMM control protein annotation, primary screen (AID 1128); details: higher = more signal;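 also: score merges feature fluorescence with signal-to-noise for each printed compound spot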
[2] = tested on: Human papillomavirus type 1a E7 protein (residues 1-88); experiment: HPV1a E7 small-molecule binders, primary screen, biochemical, small-molecule microarray, residues 1-88, 635 nm (AID 1129); details: small-molecule microarray binding, fluorescence 635 nm; higher = more signal
[3] = target: Focal adhesion kinase 1 (Homo sapiens) (UniProt Q05397); experiment: PTK2 protein binding on printed compound slides – biochemical, small-molecule microarray, 635/667 nm fluorescence, BSA, DTT, primary screen (AID 1130); details: 635 nm fluorescence, higher = more signal;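 also: composite of spot emission at 667 nm and signal to noise over triplicate slides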
Sequence of Focal adhesion kinase 1 (Homo sapiens) (Q05397 whole entry, looked up): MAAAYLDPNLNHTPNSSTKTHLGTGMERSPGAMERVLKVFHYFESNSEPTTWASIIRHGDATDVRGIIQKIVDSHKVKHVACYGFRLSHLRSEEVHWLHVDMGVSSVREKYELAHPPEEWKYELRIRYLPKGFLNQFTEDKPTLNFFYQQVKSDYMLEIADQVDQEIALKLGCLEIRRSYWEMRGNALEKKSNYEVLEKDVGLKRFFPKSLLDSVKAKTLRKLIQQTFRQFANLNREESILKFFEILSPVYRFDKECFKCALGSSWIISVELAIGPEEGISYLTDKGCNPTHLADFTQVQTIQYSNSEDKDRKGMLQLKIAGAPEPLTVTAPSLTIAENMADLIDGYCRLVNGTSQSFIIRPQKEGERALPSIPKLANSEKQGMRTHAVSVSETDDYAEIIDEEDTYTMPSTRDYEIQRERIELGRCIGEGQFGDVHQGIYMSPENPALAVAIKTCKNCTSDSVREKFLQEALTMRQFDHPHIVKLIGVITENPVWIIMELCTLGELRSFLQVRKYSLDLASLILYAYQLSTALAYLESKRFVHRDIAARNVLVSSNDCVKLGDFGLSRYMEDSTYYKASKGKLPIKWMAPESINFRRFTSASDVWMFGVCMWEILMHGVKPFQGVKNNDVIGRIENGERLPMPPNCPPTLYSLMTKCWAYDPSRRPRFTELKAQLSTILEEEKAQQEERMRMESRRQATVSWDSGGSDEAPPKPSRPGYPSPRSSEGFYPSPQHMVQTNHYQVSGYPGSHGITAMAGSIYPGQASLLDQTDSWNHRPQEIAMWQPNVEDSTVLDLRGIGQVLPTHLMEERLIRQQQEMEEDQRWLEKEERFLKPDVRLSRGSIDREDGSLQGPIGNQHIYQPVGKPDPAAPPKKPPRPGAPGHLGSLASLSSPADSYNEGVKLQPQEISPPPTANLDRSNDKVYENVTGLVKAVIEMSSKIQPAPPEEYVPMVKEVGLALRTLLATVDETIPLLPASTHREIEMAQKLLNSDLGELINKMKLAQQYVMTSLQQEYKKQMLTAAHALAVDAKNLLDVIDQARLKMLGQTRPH

[4] = tested on: Fibrinogen (Alexa647-labelled); experiment: Alexa647-fibrinogen binding to printed small molecules – biochemical, small-molecule microarray, 635/667 nm fluorescence, artefact control for SMM control-protein annotation, profiling panel (AID 1131); details: fibrinogen-A647 binding fluorescence, higher = more signal;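 also: z-score merges 667 nm fluorescence with per-spot signal-to-noise over triplicate slides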
[5] = target: Follistatin (Homo sapiens) (UniProt P19883); experiment: FST protein binding to printed compounds – biochemical, small-molecule microarray, 635/667 nm fluorescence, primary screen (AID 1132); details: 635 nm fluorescence, higher = more signal
Sequence of Follistatin (Homo sapiens) (P19883 whole entry, looked up): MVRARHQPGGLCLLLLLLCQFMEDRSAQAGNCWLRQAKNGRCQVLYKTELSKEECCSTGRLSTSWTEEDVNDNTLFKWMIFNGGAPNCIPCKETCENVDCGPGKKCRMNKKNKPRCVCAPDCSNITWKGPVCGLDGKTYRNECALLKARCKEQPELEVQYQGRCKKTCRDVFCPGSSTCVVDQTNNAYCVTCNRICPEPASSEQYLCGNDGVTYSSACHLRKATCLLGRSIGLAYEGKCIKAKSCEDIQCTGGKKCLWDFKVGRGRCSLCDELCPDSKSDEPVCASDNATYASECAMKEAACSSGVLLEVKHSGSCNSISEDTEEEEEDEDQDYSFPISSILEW

[6] = target: Fibroblast growth factor 2 (Homo sapiens) (UniProt P09038); experiment: basic fibroblast growth factor binding to printed compounds – biochemical, small-molecule microarray, 635/667 nm fluorescence, primary screen (AID 1133); details: FGF2, fluorescence 635/667, higher = more signal
Sequence of Fibroblast growth factor 2 (Homo sapiens) (P09038 whole entry, looked up): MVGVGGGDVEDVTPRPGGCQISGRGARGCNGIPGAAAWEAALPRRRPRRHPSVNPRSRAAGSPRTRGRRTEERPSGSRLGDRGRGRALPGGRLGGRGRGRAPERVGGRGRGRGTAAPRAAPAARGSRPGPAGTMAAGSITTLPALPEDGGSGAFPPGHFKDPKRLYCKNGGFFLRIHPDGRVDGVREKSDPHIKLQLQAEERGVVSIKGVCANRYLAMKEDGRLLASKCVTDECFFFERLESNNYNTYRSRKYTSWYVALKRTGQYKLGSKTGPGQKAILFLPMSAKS

[7] = JC-1 mitochondrial potential readout, lung cancer cells – cell-based, A549, JC-1 fluorescence, basal, 24 h, 100 nL, profiling panel (AID 1138); details: higher = more signal;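 also: A549 lung adenocarcinoma cells under basal conditions with no added stimulus; test concentration not given here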
Lefty1 = Lefty1 protein binding to printed compounds – biochemical, small-molecule microarray, 635/667 nm fluorescence, primary screen (AID 1139); details: fluorescence 635/667, higher = more signal
[8] = tested on: wheat germ agglutinin (Triticum aestivum), Alexa647-labelled; experiment: Alexa647-WGA lectin binding to printed small molecules – biochemical, small-molecule microarray, 635/667 nm fluorescence, artefact control for SMM control-protein annotation, profiling panel (AID 1140); details: WGA-A647 binding, 635 nm fluorescence, higher = more signal;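 also: score merges 667 nm feature emission with signal to noise over triplicate slides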
[9] = target: Luciferin 4-monooxygenase (Photinus pyralis) (UniProt P08659); experiment: inhibition of purified Photinus pyralis luciferase – biochemical, luminescence, purified enzyme, 2006 set, primary screen (AID 1141); details: purified firefly luciferase, SteadyGlo luminescence, 30 min; higher = more signal, called active from +8 up or from −8 down;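 also: cell-free assay with purified firefly luciferase at 100 ng per well in PBS; test concentration not given here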
Sequence of Luciferin 4-monooxygenase (Photinus pyralis) (P08659 whole entry, looked up): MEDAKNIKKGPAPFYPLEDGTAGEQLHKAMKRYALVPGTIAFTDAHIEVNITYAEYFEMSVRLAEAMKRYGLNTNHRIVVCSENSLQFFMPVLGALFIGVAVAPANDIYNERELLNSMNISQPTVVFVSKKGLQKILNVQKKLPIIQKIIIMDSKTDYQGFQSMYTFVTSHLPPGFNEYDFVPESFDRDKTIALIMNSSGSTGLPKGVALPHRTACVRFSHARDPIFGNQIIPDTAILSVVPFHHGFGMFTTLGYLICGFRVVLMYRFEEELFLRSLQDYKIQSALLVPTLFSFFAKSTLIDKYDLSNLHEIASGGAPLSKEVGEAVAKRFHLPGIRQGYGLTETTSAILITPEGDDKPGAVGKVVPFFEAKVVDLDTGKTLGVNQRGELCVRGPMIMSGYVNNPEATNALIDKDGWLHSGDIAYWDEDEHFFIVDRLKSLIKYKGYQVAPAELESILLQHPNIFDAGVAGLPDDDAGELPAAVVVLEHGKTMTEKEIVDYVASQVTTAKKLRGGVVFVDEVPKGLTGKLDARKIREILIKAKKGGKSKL

[10] = tested on: Wnt5a (protein binding on small-molecule microarray); experiment: small molecules binding Wnt5a protein – biophysical, small-molecule microarray, 635/667 nm fluorescence, primary screen (AID 1142); details: 635 nm fluorescence, higher = more signal;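 also: fluorescence read at 667 nm with signal to noise per printed feature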
[11] = ATP-based viability of Huh7 replicon cells – cell-based, CellTiter-Glo luminescence, basal, 48 h, cytotoxicity control for HCV replication inhibitor project, primary screen (AID 1143); details: higher = more signal, called active from +8 up or from −8 down;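 also: Huh7 hepatoma cells carrying a hepatitis C replication reporter with no stimulus; test concentration not given here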
[12] = Pseudomonas biofilm growth suppression – PAO1 strain, BacTiter-Glo luminescence, LB-PBS, primary screen (AID 1144); details: P. aeruginosa PAO1 biofilm, 12 h, higher = more signal
[13] = basal CRE-LacZ reporter activity in PC12 – cell-based, unstimulated, primary screen (AID 1145); details: no forskolin, luminescence, 4.5 h, higher = more signal, called active from +8 up or from −8 down
[14] = forskolin-driven CRE-LacZ activity in PC12 – cell-based, CRE-LacZ reporter, forskolin-stimulated, primary screen (AID 1146); details: luminescence, 4.5 h, higher = more signal, called active from +8 up or from −8 down;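 also: PC12 cells with 6xCRE LacZ reporter stimulated by forskolin 10 µM; beta-galactosidase reporter signal reflecting CREB driven transcription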
[15] = target: Streptavidin (Streptomyces avidinii) (UniProt P22629); experiment: compounds binding control protein streptavidin – biophysical, small-molecule microarray, 635/667 nm fluorescence, artefact control for SMM compound annotation, primary screen (AID 1147); details: higher = more signal;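 also: signal reflects streptavidin binding to arrayed compounds as a control protein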
Sequence of Streptavidin (Streptomyces avidinii) (P22629 whole entry, looked up): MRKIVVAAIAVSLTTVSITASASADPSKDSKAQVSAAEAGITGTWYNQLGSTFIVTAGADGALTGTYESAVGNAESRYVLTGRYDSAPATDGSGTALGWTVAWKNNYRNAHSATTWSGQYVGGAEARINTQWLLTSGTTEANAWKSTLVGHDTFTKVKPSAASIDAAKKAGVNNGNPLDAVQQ

[16] = probe aInhba binding on compound microarray – biochemical, small-molecule microarray, 635/667 nm fluorescence, primary screen (AID 1148); details: higher = more signal;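 also: score merges 667nm spot fluorescence with signal-to-noise for antibody binding to printed compounds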
Torsin-1A (Homo sapiens) [17] = target: Torsin-1A (Homo sapiens) (UniProt O14656); experiment: TOR1A wild-type binding on microarray – cell lysate, small-molecule microarray, lysate, 635/667 nm, primary screen (AID 1149); details: COS7 hTOR1A-WT lysate, 635 nm fluorescence, higher = more signal
Sequence of Torsin-1A (Homo sapiens) (O14656 whole entry, looked up): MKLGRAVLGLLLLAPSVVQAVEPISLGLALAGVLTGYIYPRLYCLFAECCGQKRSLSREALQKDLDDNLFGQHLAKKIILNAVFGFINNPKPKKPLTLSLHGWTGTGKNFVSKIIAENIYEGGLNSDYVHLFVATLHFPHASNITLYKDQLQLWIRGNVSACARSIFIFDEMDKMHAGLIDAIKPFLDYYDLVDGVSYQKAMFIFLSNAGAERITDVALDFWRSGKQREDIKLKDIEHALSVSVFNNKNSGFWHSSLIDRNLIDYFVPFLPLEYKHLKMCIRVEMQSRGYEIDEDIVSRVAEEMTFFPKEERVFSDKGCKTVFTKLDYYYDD

Torsin-1A (Homo sapiens) [18] = target: Torsin-1A (Homo sapiens) (UniProt O14656); experiment: torsin A mutant lysate binding on microarrays – cell lysate, small-molecule microarray, COS7 lysate, 635/667 nm fluorescence, primary screen (AID 1150); details: COS7 hTOR1A mutant lysate, 635 nm fluorescence, higher = more signal;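 also: score pools 667 nm emission and signal to noise measuring lysate protein binding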
[19] = tested on: Sonic hedgehog protein (Shh); experiment: Sonic hedgehog microarray binding compounds – biochemical, small-molecule microarray, 635/667 nm fluorescence, primary screen (AID 1151); details: 635 nm fluorescence, higher = more signal;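 also: Shh protein binding to compounds spotted on small-molecule microarray slides; score combines spot fluorescence intensity with signal-to-noise across triplicate slides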

SMILES	composite z-score [1]	composite z-score [2]	composite z-score [3]	composite z-score [4]	composite z-score [5]	composite z-score [6]	z-score [7]	composite z-score (Lefty1)	composite z-score [8]	z-score [9]	composite z-score [10]	z-score [11]	z-score [12]	z-score [13]	z-score [14]	composite z-score [15]	composite z-score [16]	composite z-score (Torsin-1A (Homo sapiens) [17])	composite z-score (Torsin-1A (Homo sapiens) [18])	composite z-score [19]
CC(=O)NCCCC[C@@H]1NC(=O)[C@@H]2C[C@H](C(=O)O)[C@H](c3ccc(O)cc3)N2C1=O	2.07	-1.12	-0.58	-0.408	-0.893	-1.15	-0.61	-1.71	-0.885	0.75 (inactive)	-0.734	0.454 (inactive)	-0.646 (inactive)	-0.679 (inactive)	0.407 (inactive)	-1.04	-0.335	-2.46	-2.19	-0.96
NCCCCCNC(=O)[C@@H]1C[C@@H]2C(=O)N[C@@H](CCCCN)C(=O)N2[C@@H]1c1cccc(OCCO)c1	2.33	-0.0045	-0.214	0.101	1.17	1.25	0.844	1.54	0.715	1.03 (inactive)	0.331	0.21 (inactive)	-0.85 (inactive)	-0.541 (inactive)	-0.304 (inactive)	0.302	-0.331	0.247	-0.02	1.55
COc1cc2c(cc1OC)CN(C(=O)[C@H]1[C@@H]3C(=O)O[C@@H](c4ccccc4)[C@@H](c4ccccc4)N3[C@@H](c3ccc(OCCO)cc3)[C@]13C(=O)Nc1ccc(C#CCCO)cc13)CC2	1.43	1.22	0.541	0.939	1.35	0.742	-0.96	1.14	1.01	0.268 (inactive)	0.455	0.0229 (inactive)	-0.0983 (inactive)	-0.61 (inactive)	-0.48 (inactive)	1.31	0.659	0.272	0.764	1.62
CN(C)CCCNC(=O)[C@@]1(C)c2ccccc2C(=O)N(Cc2cc(C(F)(F)F)cc(C(F)(F)F)c2)[C@H]1c1ccc(CO)cc1	-0.216	-0.446	-0.24	-2.28	-0.775	-0.762	-0.0872	-1.03	-0.973	0.386 (inactive)	-0.284	-4.27 (inactive)	-0.391 (inactive)	0.234 (inactive)	-0.227 (inactive)	-0.95	0.0275	-0.639	-0.774	-0.584
CC(C)(C)OC(=O)CC[C@]1(C(=O)N2CCOCC2)N=C(c2ccc(OCCCO)cc2)O[C@H]1c1ccccc1	1.9	0.645	0.407	0.886	0.825	0.858	2.23	0.398	0.298	-1.99 (inactive)	0.959	-1.37 (inactive)	0.838 (inactive)	-0.114 (inactive)	1.06 (inactive)	2.02	-0.152	-0.0284	0.618	-0.733
COCCOC(=O)N1C(=O)[C@@]2(c3cc(C#CC4(O)CCCCCC4)ccc31)[C@H](C(N)=O)[C@H]1C(=O)O[C@H](c3ccccc3)[C@H](c3ccccc3)N1[C@@H]2c1ccc(O)cc1	1.28	1.17	0.124	0.329	1.32	0.869	-0.317	0.754	0.547	-1.4 (inactive)	0.179	-1.02 (inactive)	0.00701 (inactive)	2.25 (inactive)	3.59 (inactive)	0.184	-0.0645	-0.0243	0.0342	0.778
CCCCN1CC=CC23O[C@@H]4C=CCOC(=O)[C@@H]4[C@H]2C(=O)N(CCCO)[C@@H]3C1=O (stereo not given in full)	0.56	-0.518	-0.609	-1.28	-1.45	-0.682	-1.08	-0.199	-0.929	-0.135 (inactive)	-0.133	-1.98 (inactive)	-0.766 (inactive)	-0.757 (inactive)	1.47 (inactive)	-0.808	-0.23	0.222	-0.107	-0.512
CCCCN1CC=CC23O[C@@H]4/C=C\CCC(C)OC(=O)C4[C@H]2C(=O)N(CCCCCCO)[C@@H]3C1=O (stereo not given in full)	0.539	0.0554	-0.266	-1.22	-0.454	-0.668	0.376	-0.74	-0.465	-0.393 (inactive)	0.0569	0.745 (inactive)	-0.72 (inactive)	0.61 (inactive)	-0.0292 (inactive)	-0.519	-0.239	1.08	2.16	-0.57
NC(N)=NCc1cn(CCc2c[nH]c3ccccc23)nn1	2	0.599	0.0313	0.367	0.832	1.07	0.0134	1.05	0.0932	-0.813 (inactive)	0.131	-0.343 (inactive)	0.845 (inactive)	-0.0989 (inactive)	0.0771 (inactive)	0.294	0.0275	0.607	0.734	1.54
CCOC(=O)C[C@H]1[C@H](OC(=O)c2ccc(C(=O)c3ccccc3)cc2)[C@@H](NC(=O)c2ccc3ccccc3c2)c2cc(OCCCO)ccc2N1C(=O)c1ccccc1	0.405	1.13	0.287	0.73	0.599	0.436	0.315	1.14	1.1	-0.204 (inactive)	0.173	-0.0506 (inactive)	-0.0382 (inactive)	0.0777 (inactive)	-0.506 (inactive)	0.849	-0.105	0.196	0.321	0.867
